Structures are written as SMILES. The panel holds about 79,000 compounds, 15% with a hit somewhere; the sample as a whole holds those more often. Values without a mark were called inactive. Rule as the data show it: active = growth inhibition above about 70%; inactive = the rest. Where a SMILES comes first, the peptide text is derived from it. The star is where a group is joined. Cbz = O=C(OCc1ccccc1)*

The nature of this assay: NCI Yeast Anticancer Drug Screen. Data for the mlh1 rad18 strain (AID 175). Particulars: S. cerevisiae mlh1 rad18 strain growth inhibition; at 50.0 µM; hits give high values. The method, boiled down:
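Genetically defined yeast (DNA repair-deficient) exposed to compounds; growth inhibition determined relative to vehicle.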
With `Cn1c(-c2ccccc2)cc(=O)cc1-c1ccccc1`, the growth inhibition was -19.2%. The same measure for `C1CCC(CCC2CCCC[N-]2)[N-]C1.[I][Co][I]` (stereo not given): 43.5%. For the compound `CCCCCn1cnc2cc(N3CCOCC3)c([N+](=O)[O-])cc2c1=O`, the growth inhibition was 14.3%.

For the compound `CN(C)C(=N)N=C(N)N`, the growth inhibition was -21.1%. Then `CC(=O)Oc1c2oc3cc(O)c(O)cc3c2c(OC(C)=O)c2oc3cc(O)c(O)cc3c12`, with -29.1%. For the compound `OCC(O)C(O)C(O)C(Sc1ccccc1)Sc1ccccc1` (stereo not given), the growth inhibition is 16.8%.

Regarding `Cn1c(C(N)=O)cc(=O)n1-c1ccc([N+](=O)[O-])cc1`, the growth inhibition was 0.35%.

As for `N/N=C/c1ccc2ccccc2n1`, the growth inhibition is -19.6%. Then `Brc1ccc(Nc2ccc(Br)cc2Br)c(Br)c1`, with 10.2%; and `CN(C)c1ccc(C=Nc2ccc3c(c2)C(N2CCOCC2)c2ccccc2-3)cc1` (stereo not given), with 0.35%; and `Cc1cc2c3c(c1)CCCN3CCC2`, with 2.8%.

With `c1ccc(B2O[C@H]3CCCC[C@@H]3O2)cc1`, the growth inhibition was 21.4%. The same measure for `CCNCC(=O)Nc1ccccc1C(=O)OCC`: 10.1%; for `CC1CCOC(/C=C/c2ccccc2)O1` (stereo not given): -1.75%; for `CCCC(=O)OCC1OC2OC(C)(C)OC2C2OC(C)(C)OC12` (stereo not given): -6.25%. On to `C=C(CC)C(=O)c1ccc(OCC(=O)O)c(Cl)c1Cl`, for which the growth inhibition is -8.35%. With `N#CCCNCCNCCC#N`, the growth inhibition was -26.4%. On to `C[N+]([O-])(C/C=C/c1ccccc1)c1ccccc1` (stereo not given), for which the growth inhibition was -2.7%. As for `O=c1onc2c3ccccc3ncn12`, the growth inhibition is 0.65%. On to `CC(C(=O)O)n1c(=O)ssc1=O` (stereo not given), for which the growth inhibition is 0%. For `CCOC(=O)CCC(NC(=O)c1ccc([N+](=O)[O-])cc1)C(=O)OCC` (stereo not given), the growth inhibition is 26.1%.

For `COc1cc(-c2cc(=O)c3c(O)c(OC)c(OC)cc3o2)ccc1O`, the growth inhibition was -41.5%. Take `CC(=O)c1cc2c(cc1C)CCCC2(C)C`: the growth inhibition is 1.35%. `CN(C)CC1CC=CCC1CN(C)C` (stereo not given): the growth inhibition was -8.7%. For the compound `O=C(CC(=O)N1N=C(N(c2ccccc2)c2ccccc2)CC1c1ccccc1)Nc1ccccc1` (stereo not given), the growth inhibition is 0.1%. In the case of `CC(O)C(NC(=O)C(Cc1ccc(O)cc1)NC(=O)OCc1ccccc1)C(=O)O` (stereo not drawn) (Cbz-Tyr-Thr-OH; configuration not given here), the growth inhibition is -0.7%. As to `BrC1(Br)C2CC/C=C/CCCCC21` (stereo not given), the growth inhibition was -27.1%. Then `C=C1CCC/C(=N\Nc2ccc([N+](=O)[O-])cc2[N+](=O)[O-])C12CCCC2`, with -1.35%; and `CC(=O)Oc1cccc(/C=C/C(=O)O)c1`, with 18.9%.

Turning to `Cc1ccc2c(ccc3ccccc32)n1`, the growth inhibition was 45.4%. Then `COc1cccc(C2c3cc4c(cc3OC(C)(OC)C2C)OCO4)c1` (stereo not given), with 15.8%. The same measure for `O=C(c1nc2ccccc2[nH]1)N1CCN(c2ccccc2)CC1`: 7.3%; for `O=C(O)c1ccc(CS(=O)c2ccccc2)c([N+](=O)[O-])c1` (stereo not given): 24.7%; for `Nc1ccc2ccccc2c1[N+](=O)[O-]`: 39.3%. The same measure for `O/N=C1/CCCCC1NO` (stereo not given): -19.7%. Turning to `N#CCCOC1C(OCCC#N)C(OCCC#N)C(OCCC#N)C(OCCC#N)C1OCCC#N` (stereo not given), the growth inhibition is 16.1%. Then `COC1=C(c2c[nH]c3ccc(CC=C(C)C)cc23)C(=O)C(OC)=C(c2c[nH]c3ccc(CC=C(C)C)cc23)C1=O`, with 29.6%; and `CCCCCCC#CC(=O)OCCCC`, with -16.4%; and `CCc1ccc2c(c1)C(C)(CC)CCC2C` (stereo not given), with 8.7%.

With `CCCCCCCCC(C)(C)O`, the growth inhibition is -4.45%.

Values taken from PubChem BioAssay (NCI).
